Bioassay records (PubChem BioAssay)
DAX1 inh = NR0B1 (DAX1) inhibition; P51843; HEK293 Gal4-DAX1 luciferase reporter, luminescence; inhibition, % at 6.75 µM; actives 0.99% (n = 340,000);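 active = inhibition above the mean over all tested compounds plus 3 SD, cut at about 4.2% in these data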;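 also: 0% = DAX1-transfected cells with DMSO and 100% = empty-vector control cells with DMSO; inhibition shows as a rise in luminescence from relieved DAX1 repression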
Target sequence (P51843 207-470 limits assumed): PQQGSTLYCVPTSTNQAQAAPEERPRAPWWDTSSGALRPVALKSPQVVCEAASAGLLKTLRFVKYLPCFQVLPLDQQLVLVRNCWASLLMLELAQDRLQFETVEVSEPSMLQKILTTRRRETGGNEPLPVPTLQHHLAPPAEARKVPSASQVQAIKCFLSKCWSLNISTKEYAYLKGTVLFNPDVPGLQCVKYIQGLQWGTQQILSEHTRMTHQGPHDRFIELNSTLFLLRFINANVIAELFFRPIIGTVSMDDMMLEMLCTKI
HSF1 activator = increases HSF-1 driven luciferase reporter signal; NIH3T3-HGL HSF-1 luciferase reporter, MG132, 8 h; 100% = twice DMSO control signal; activation, % at 9 µM; actives 1.7% (n = 300,000);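 active = mean replicate activation of at least 50% with a set share of replicates each reaching 50%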;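 also: 0% = median of the neutral control wells and 100% = twice that signal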
AHR activator = activates the human aryl hydrocarbon receptor | P35869 | AHR-responsive luciferase reporter cells, luminescence | activation, % at 5 µM | actives 2.5% (n = 320,000); in the data active = activation above about 47%;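 also: 0% = vehicle wells and 100% = reference agonist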
FXN GAA850 act = activators of GAA850 frataxin (FXN) promoter | AID 540364 | actives 0.56% (n = 360,000) | HEK293 lucGAA850 FXN promoter luciferase reporter, 24 h; percent of 10 µM SAHA response | activation, % at 6 µM;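 active = activation above the average of all compounds screened plus 3 SD, cutoff fixed separately per campaign, cut at about 7.5% in these data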;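 also: 0% = DMSO wells and 100% = 10 µM SAHA wells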
HSF1 inh = HSF1 inhibition; NIH3T3-HGL HSE-luciferase, MG132-induced, luminescence 8 h; active compounds read low; activity change, negative = inhibition, % at 7.5 µM (by protocol); actives 0.77% (n = 300,000); AID 2098;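 active = more than half of replicate wells show activity change below -50%, luminescence cut by over half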;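 also: luciferase reports HSF-1 transcriptional activity via heat shock element; 0% = median of DMSO wells and -100% = zero luminescence signal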
AHR act cf = confirmation of human aryl hydrocarbon receptor activators. shares compounds with AHR activator. human cells, AHR-responsive luciferase reporter, luminescence. activation, % at 9 µM. actives 87% (n = 2,300); in the data active = activation above about 49%;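 also: HepG2 hepatoma cells carrying a DRE-driven firefly luciferase reporter; 0% = vehicle wells and 100% = reference agonist wells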
PXR act counter = PXR activation, counter-screen for AHR activators. actives 88% (n = 2,300). activation, % at 11.6 µM. shares compounds with AHR activator. cell-based PXR reporter, luciferase luminescence; in the data active = activation above about 11%;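 also: human hepatoma DPX-2 cells expressing full-length human PXR; 0% = DMSO and 100% = reference agonist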
An asterisk follows results filed as active; . = no result shown. Only some compounds are listed: those with a hit (about 5.4% of all), similar ones and a draw of the others.

SMILES	DAX1 inh	HSF1 activator	AHR activator	FXN GAA850 act	HSF1 inh	AHR act cf	PXR act counter
O=C1C(Cl)=C(O)C2(Cl)C(Cl)=C(Cl)C12Cl (stereo unspecified)	1	.	.	1	.	.	.
O=C(N/N=C/c1cc2c(cc1Cl)OCO2)c1ccncc1	0	8	87*	0	9	63*	9
Cc1ccc(Nc2cc(C)nc3nc(C)nn23)cc1	1	-6	124*	0	-5	14	9
CC1CCCN(CCCNC(=O)c2ccc(N3CCCC3=O)cc2)C1 (stereo unspecified)	1	-2	-1	0	-1	.	.
N/C(=N\OC(=O)c1ccc(Cl)c(Cl)c1)c1cccnc1	-1	37	80*	4	20	80*	14*
Cc1ccc(NC(=O)c2ccc(Cl)c(NC(=O)c3cccs3)c2)cc1	-1	0	131*	5	12	73*	41*
COc1ccc(CCOC(=O)c2ccc(N)c([N+](=O)[O-])c2)cc1	0	-3	-3	3	-7	.	.
Cc1ccc(NC(=O)Cn2c(=S)[nH]c3ccccc32)cc1	0	0	30	4	21	.	.
CN(C)CC(C)(C)CNS(=O)(=O)c1ccc(OC(F)(F)F)cc1	0	-5	-1	-1	-4	.	.
c1ccc(OCc2nnc3sc(-c4cccs4)nn23)cc1	1	-9	139*	2	-9	81*	18*
COc1cccc(/C=N/NC(=O)c2cc3c(OC)ccc(OC)c3[nH]2)c1O	-5	10	84*	-8	2	21	10
C/C(=N\NC(=O)c1c[nH]c2ccccc12)c1ccco1	0	8	92*	5	0	159*	24*
CN(C)S(=O)(=O)N1CCc2ccccc21	0	-11	18	1	-5	.	.
COCCNC(=O)C(c1ccc(O)cc1)N(Cc1ccco1)C(=O)CCC(=O)Nc1ccccn1 (stereo unspecified)	-1	-6	-1	-1	0	.	.
O=C(Nc1ccccc1C(=O)Nc1ccccc1)c1cccs1	3	-1	92*	-1	-3	89*	30*
Cc1cc(Nc2ccc(Br)c(C)c2)n2nc(C)nc2n1	-1	4	85*	2	1	46	12*
Clc1ccc(-c2nc(/C=N/N3CCOCC3)c3ccccn23)cc1	0	53*	90*	2	10	78*	25*
Cc1c(C)c2ccc(OCC(=O)N3CCC(C(=O)O)CC3)cc2oc1=O	3	-8	-1	2	4	.	.
O=C(c1ccccn1)N1N=C2/C(=C/c3ccccc3)CCCC2C1c1ccccc1 (stereo unspecified)	-1	26	112*	2	9	108*	65*
CCOC(=O)c1sc(Nc2nc3c(OC)cccc3s2)nc1C	1	26	84*	5	27	127*	72*
CCOc1ncccc1C(=O)Nc1ccccc1C(=O)NCc1ccc2c(c1)OCO2	0	0	4	0	4	.	.
Clc1cc(Cl)c2nc(N3CCCCC3)sc2c1	0	38	25	5	13	.	.
O=C(CN1CCCC1)Nc1sc2c(c1C(=O)Nc1ccc(Br)cc1)CCC2	1	-3	79*	-1	1	104*	52*
CN=c1scc(C)n1/N=C/c1cc(Br)c(O)c(Br)c1	0	46	118*	2	7	110*	14*
O=C1C(c2cc(=O)c3ccccc3[nH]2)=C(O)c2ccccc21	3	65*	167*	4	26	191*	25*
Cc1ccc(CCNC(=O)CN2CCN(Cc3ccccc3F)C2=O)cc1	0	5	1	-1	1	.	.
Cc1nc(Nc2ccccc2)sc1C(=O)c1ccccc1	.	35	-2	4	6	.	.
Cc1ccc(NC(=O)c2ccc3ccccc3n2)nc1	3	47	86*	6	24	106*	18*
OCCSc1nc(-c2ccccc2)nc2ccc(F)cc12	-1	-4	102*	2	-5	95*	24*
